The values below come from ChEMBL document CHEMBL4808148, “HDAC6 screening dataset using tau-based substrate in an enzymatic assay yields selective inhibitors and activators” (2021).

Assay [1] has as its target T1, Protein deacetylase HDAC6 (Homo sapiens) (UniProt Q9UBN7).
T1 sequence (whole entry): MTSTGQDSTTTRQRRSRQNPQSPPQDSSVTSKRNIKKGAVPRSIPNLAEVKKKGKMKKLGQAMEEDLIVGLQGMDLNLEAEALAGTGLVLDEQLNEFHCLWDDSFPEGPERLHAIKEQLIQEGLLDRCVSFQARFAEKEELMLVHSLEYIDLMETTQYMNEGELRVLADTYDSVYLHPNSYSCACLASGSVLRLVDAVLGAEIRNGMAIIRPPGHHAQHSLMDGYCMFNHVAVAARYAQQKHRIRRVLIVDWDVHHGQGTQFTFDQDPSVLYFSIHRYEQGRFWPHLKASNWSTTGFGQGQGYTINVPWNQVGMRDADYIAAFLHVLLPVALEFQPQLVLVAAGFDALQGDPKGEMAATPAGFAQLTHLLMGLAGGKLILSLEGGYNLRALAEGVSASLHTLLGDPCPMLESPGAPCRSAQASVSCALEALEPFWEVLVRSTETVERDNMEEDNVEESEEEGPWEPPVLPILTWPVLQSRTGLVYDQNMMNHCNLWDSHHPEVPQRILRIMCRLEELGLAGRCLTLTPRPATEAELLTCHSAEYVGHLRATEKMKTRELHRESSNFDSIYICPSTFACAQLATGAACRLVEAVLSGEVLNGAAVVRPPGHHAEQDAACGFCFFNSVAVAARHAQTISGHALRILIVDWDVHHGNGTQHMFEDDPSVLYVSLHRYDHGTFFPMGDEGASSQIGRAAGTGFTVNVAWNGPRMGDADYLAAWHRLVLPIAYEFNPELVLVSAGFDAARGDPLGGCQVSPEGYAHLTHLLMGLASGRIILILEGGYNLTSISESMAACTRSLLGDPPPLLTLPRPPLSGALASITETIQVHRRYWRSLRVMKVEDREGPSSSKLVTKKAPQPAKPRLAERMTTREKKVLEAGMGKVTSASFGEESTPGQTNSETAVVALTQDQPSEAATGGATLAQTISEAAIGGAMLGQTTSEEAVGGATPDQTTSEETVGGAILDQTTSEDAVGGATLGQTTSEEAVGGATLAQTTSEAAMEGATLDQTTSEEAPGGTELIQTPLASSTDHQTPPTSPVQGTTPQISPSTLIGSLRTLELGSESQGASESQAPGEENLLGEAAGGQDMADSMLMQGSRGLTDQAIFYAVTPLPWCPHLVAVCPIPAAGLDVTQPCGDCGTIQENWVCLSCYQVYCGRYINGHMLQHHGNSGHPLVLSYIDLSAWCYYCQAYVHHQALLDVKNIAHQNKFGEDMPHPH
The conditions noted are these: at 10 µM.

The target in assay [2] is Protein deacetylase HDAC6 (Homo sapiens) (UniProt Q9UBN7). The conditions noted are these: at 10 µM. The source holds these as a separate data set.

The campaign covered roughly 5,600 compounds. About 390 (7%) showed an effect of 50% or more. Many of the other results were omitted from the sample, so strong results are more common in it than they were. Non-standard residues stand in square brackets, D forms with d. Residues, ends and D or L forms follow the SMILES beside them. dPhe(4-Cl) = N[C@H](Cc1ccc(Cl)cc1)C(=O)O; d2Nal = N[C@H](Cc1ccc2ccccc2c1)C(=O)O; dCit = NC(=O)NCCC[C@@H](N)C(=O)O; d3Pal = N[C@H](Cc1cccnc1)C(=O)O

With `C/N=C(/NC#N)NCCSCc1csc(NC(=N)N)n1`, in assay [1], the inhibition is 4.88%.

In the case of `Cc1csc2c(N[C@@H](C)CN3CCN(S(=O)(=O)c4ccc(Cl)c(Cl)c4)CC3)ncnc12`, the inhibition in assay [1] came to 7.29%.

In the case of `CCC(C)C(CC)C(N)=O` (stereo unspecified), the inhibition in assay [1] is 2.6%.

Consider `Cc1c[nH]c(=O)n(CCCN2CCN(c3ccccc3OCC(F)(F)F)CC2)c1=O`, for which the inhibition in assay [1] worked out at 19.2%.

`O=C(O)c1cccnc1C(=O)O`: in assay [1], the inhibition was found to be -0.23%.

On to `Cc1ccc(-c2cn3c4c(sc3n2)CCCC4)cc1`, for which, in assay [1], the inhibition was found to be 98%.

For the molecule `O=c1[nH]c([C@@H]2CCCN2)nc2c1oc1ccc(Cl)cc12`, the inhibition in assay [1] worked out at -8.21%.

With `O=c1[nH]cnc2c1cnn2[C@@H]1O[C@H](CO)[C@@H](O)[C@H]1O`, the inhibition in assay [1] is 20.8%.

As for `NC(=O)c1cccc(-c2cc(Nc3ccc(OC(F)(F)F)cc3)ncn2)c1`, the inhibition in assay [1] turned out to be -8.36%.

For the molecule `O=C(Nc1cccnc1)c1cc(-c2ccnc(F)c2)ccc1OCc1ccccc1`, the inhibition in assay [1] was 9.93%.

For the molecule `N[C@@H]1CCN(O)C1=O`, in assay [1], the inhibition was 19.6%.

With `CCCOC(=O)c1ccc(O)cc1`, in assay [1], the inhibition worked out at 73%.

Regarding `O=C(O)CCCCCCCC(=O)O`, in assay [1], the inhibition came out at 29.8%.

For the molecule `OC[C@H]1O[C@@H](Oc2cc3c(O)cc(O)cc3[o+]c2-c2ccc(O)c(O)c2)[C@H](O)[C@@H](O)[C@@H]1O`, the inhibition in assay [1] was 27.8%.

`N[C@@H](C(=O)O)c1ccc(O)c(C(=O)O)c1`: the inhibition in assay [1] was 1.46%.

In the case of `CC(=O)N[C@H](Cc1ccc2ccccc2c1)C(=O)N[C@H](Cc1ccc(Cl)cc1)C(=O)N[C@H](Cc1cccnc1)C(=O)N[C@@H](CO)C(=O)N[C@@H](Cc1ccc(O)cc1)C(=O)N[C@H](CCCNC(N)=O)C(=O)N[C@@H](CC(C)C)C(=O)N[C@@H](CCCNC(=N)N)C(=O)N1CCC[C@H]1C(=O)N[C@H](C)C(N)=O` (Ac-[d2Nal][dPhe(4-Cl)][d3Pal]SY[dCit]LRP[dA]-NH2), in assay [1], the inhibition was 30.9%.

In the case of `Nc1ncc(Cc2ccc(Br)cc2)s1`, the inhibition in assay [1] was 12.3%.

Regarding `OCc1cc(C(O)CNCCCCCCOCCCCc2ccccc2)ccc1O` (stereo unspecified), the inhibition in assay [1] is -5.85%.

Take `COc1ccc(-c2oc3cc(OC)ccc3c2C(=O)c2ccc(C#N)cc2)cc1`: the inhibition in assay [1] is 1.66%.

As for `O=C(/C=C/c1cccnc1)NCCCCC1CCN(C(=O)c2ccccc2)CC1`, in assay [1], the inhibition was found to be -0.26%.

For `O=C(O)CN(CCN(CC(=O)O)CC(=O)O)CC(=O)O`, in assay [1], the inhibition came to -8.06%.

With `O=c1cc(-c2ccccc2)oc2cc(O)c(O)c(O)c12`, in assay [1], the inhibition amounted to 99.6%.

In the case of `C[C@H]1CC[C@@]2(OC1)O[C@H]1C[C@H]3[C@@H]4CC[C@@H]5C[C@@H](O)CC[C@]5(C)[C@H]4CC[C@]3(C)[C@H]1[C@@H]2C`, the inhibition in assay [1] was 5.04%.

Turning to `Oc1cc(O)c2c(c1)O[C@H](c1ccc(O)c(O)c1)[C@H](O)[C@H]2c1c(O)cc(O)c2c1O[C@H](c1ccc(O)c(O)c1)[C@H](O)C2`, the inhibition in assay [1] is 11%.

Take `Cc1ccsc1C(=CCCN1CCC[C@@H](C(=O)O)C1)c1sccc1C`: the inhibition in assay [1] turned out to be 20.9%.

As for `N#C/C(=C\c1ccc(O)c(O)c1)C(=O)NCc1ccccc1`, the inhibition in assay [1] came out at 53%.

Consider `O=C(Nc1ccncc1)c1cc([N+](=O)[O-])ccc1Cl`, for which, in assay [1], the inhibition worked out at 8.83%.

For the molecule `Cc1cccc(C)c1-n1c(=O)c2cnc(Nc3ccc(N4CCN(C)CC4)cc3)nc2n2c3ccccc3nc12`, the inhibition in assay [1] is -1.49%.

With CYANOCOBALAMIN, CHEMBL2110563, the inhibition in assay [2] is -2.71%.

As to FLUPENTIXOL, CHEMBL6066864, in assay [2], the inhibition is 88.9%.

Take BLEOMYCIN SULFATE, CHEMBL6067493: the inhibition in assay [2] was determined as 23.1%.

Regarding `Oc1cc(O)cc(O)c1`, in assay [1], the inhibition came to 18.2%.

As to `O=C(O)CNC(=O)c1ccccc1`, in assay [1], the inhibition was 17.6%.

Turning to `O=c1c(O)c(-c2ccc(O)cc2O)oc2cc(O)cc(O)c12`, the inhibition in assay [1] came to 92.5%.

In the case of `O=c1ncn2nc(Sc3ccc(F)cc3F)ccc2c1-c1c(Cl)cccc1Cl`, in assay [1], the inhibition is 36.3%.

Take `O=C1c2ccccc2-n2c1nc1ccccc1c2=O`: the inhibition in assay [1] stood at 104%.

With `Nc1nc(NCCc2ccc(O)cc2)nc2nc(-c3ccco3)nn12`, the inhibition in assay [1] is 67.5%.

For the molecule `COc1cc(O)c2c(c1)C(=O)c1cc(C)cc(O)c1C2=O`, in assay [1], the inhibition is 24.3%.

As to `COc1ccc(C(=O)NCc2ccc(OCCN(C)C)cc2)cc1OC`, the inhibition in assay [1] is 1.13%.

`CCCn1c(=O)c2[nH]cnc2n(-c2ccc(Cl)cc2)c1=O`: the inhibition in assay [1] was 20.4%.

As for `COc1ccc2[nH]c([S@@+]([O-])Cc3ncc(C)c(OC)c3C)nc2c1`, the inhibition in assay [1] is 26.7%.

For `CC(C)C(=O)c1ccc(O)c(O)c1`, the inhibition in assay [1] was determined as -4.84%.

Take `CCCCOc1cc(C(=O)OCCN(CC)CC)ccc1N`: in assay [1], the inhibition is 16.8%.

`O=C(Nc1cccc2cccnc12)c1ccc(N2C(=O)[C@@H]3[C@H](C2=O)[C@H]2C=C[C@@H]3C2)cc1`: the inhibition in assay [1] was -1.4%.

With `CCCCN(CC)c1nc(C)nc2c1c(C)c(C)n2-c1c(C)cc(C)cc1C`, the inhibition in assay [1] was 7.01%.

Regarding `CN(C)CCCN1c2ccccc2Sc2ccc(Cl)cc21`, in assay [1], the inhibition came to 59.7%.

One may read the inhibition as the drop in the measured response relative to a control, in per cent.
